The results in this text go back to PubChem BioAssay (Tox21).

The structures appear in SMILES notation. “And” between values parts separate entries of the source, which are not always exact repeats. Equal entries are not always repeated. Results filed as inconclusive are left out. Some structures have more than one record in an assay (separate samples or runs), and their calls can disagree. The source made the active and inactive calls. Unless noted, calls follow the shape of the dose curve; as a rule, active = well fitted curve in the direction sought with a large enough effect in the repeat runs; inconclusive = weak or mixed curves; inactive = no such curve, though single readings can be large; an effect the other way counts as inactive or inconclusive. Starred links: 1 amine or outer side, 2 acyl side, 3 side chain; linkers in the order of their positions; H or OH if unused. Positions of bridges follow the written chain, without caps; N, C: chain ends. Non-standard residues stand in square brackets, D forms with d. Residues, ends and D or L forms follow the SMILES beside them. Chains are numbered I, II in the order given. Actinocin(9to1) = Cc1c2oc3c(C)ccc(C(=O)[*:1])c3nc-2c(C(=O)[*:2])c(N)c1=O; NMeV = CN[C@H](C(=O)O)C(C)C; Sar = CNCC(=O)O

The nature of assay [1]: qHTS assay for small molecule agonists of the p53 signaling pathway (AID 651631; calls by dose curve; also: nearly all actives have a fitted effect of over 15% in size; also: potency is read from the fitted curve at half-maximal effect). The procedure, abridged:
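Testing took place in human colorectal HCT-116 cells with stable p53RE-driven beta-lactamase. After 16 h of compound exposure at 37 °C, a FRET substrate was added and fluorescence recorded 2 h later.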

A short description of assay [2]: qHTS assay for small molecules that induce genotoxicity in human embryonic kidney cells expressing luciferase-tagged ATAD5 (AID 651632). Also: nearly all actives have a fitted effect of over 15% in size. Also: potency is read from the fitted curve at half-maximal effect. The procedure, abridged: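 Genotoxicity read-out via ATAD5-luciferase: HEK293T cells, 16 hr compound incubation at 37C, Amplite detection.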
Assay [3] is described as follows: qHTS assay for small molecule agonists of the p53 signaling pathway - cell viability (AID 651633; calls by dose curve; also: series mostly up to about 83 µM; nearly all actives have a fitted effect of over 30% in size). The procedure, abridged:
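p53RE-bla cells, seeded at 4,000 per well and rested 5 h at 37 C/5% CO2, received compounds in DMSO for 16 h at 37 C. CellTiter-Glo was then added, and luminescence was read after 30 min at room temperature to gauge cytotoxicity.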

Assay [4] can be described thus: qHTS assay for small molecule disruptors of the mitochondrial membrane potential - cell viability (AID 720634; calls by dose curve;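 also: human HepG2 liver cancer cells; series mostly up to about 83 µM; nearly all actives have a fitted effect of over 20% in size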). The procedure, abridged:
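Human hepatoma HepG2 cells were treated for 1 hr with test chemicals, then given m-MPI dye and CellTiter-Glo. Cell viability reflects luminescence proportional to cellular ATP.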

Assay [5] is described as follows: qHTS assay to test for compound auto fluorescence at 590 nm (red) in HepG2 cells (AID 720674). The procedure, abridged: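 Intrinsic compound fluorescence in the red window (Ex/Em 540/590 nm) is measured in attached HepG2 cells exposed for 1 hr, DMSO vehicle as baseline, benchmarked to Rose Bengal sodium.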
Assay [6] is described as follows: qHTS assay to test for compound auto fluorescence at 535 nm (green) in HepG2 cells (AID 720675).
Assay [7] in a line: qHTS assay to test for compound auto fluorescence at 460 nm (blue) in HEK293 cells (AID 720678). The procedure, abridged:
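Cells were seeded and left to adhere for 4-5 hr at 37C. Compounds were then pin-transferred. After an overnight incubation at 37C under 5% CO2, intrinsic fluorescence at 405/460 nm was measured and referenced to triamterene.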

Assay [8] in a line: qHTS assay to test for compound auto fluorescence at 590 nm (red) in HEK293 cells (AID 720679). The procedure, abridged: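 Each well held 2,000 HEK293 cells in medium containing 10% dialyzed FBS. Following 4-5 hr attachment at 37C, 23 nL test compound or DMSO was added; plates sat overnight, and red fluorescence (540/590nm) was recorded.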
The nature of assay [9]: qHTS assay to test for compound auto fluorescence at 535 nm (green) in HEK293 cells (AID 720680).
The nature of assay [10]: qHTS assay to test for compound auto fluorescence at 535 nm (green) in HEK293 cell free culture (AID 720682). The procedure, abridged: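 DMEM + 10% FBS, cell-free; cpd or DMSO pinned in; Ex485/Em535 read; output as fluorescein-equivalent signal.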
Assay [11] can be described thus: qHTS assay to test for compound auto fluorescence at 590 nm (red) in HEK293 cell free culture (AID 720683). The procedure, abridged: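 Tox21 10K library compounds were pinned into cell-free DMEM with 10% FBS and fluorescence was read at excitation 540 nm. Activity is expressed as Rose Bengal sodium equivalency.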
A short description of assay [12]: qHTS assay to test for compound auto fluorescence at 590 nm (red) in HepG2 cell free culture (AID 720684). The procedure, abridged:
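Measured in medium alone (MEM containing 10% FBS) following pintool addition of compound; emission at 590 nm with 540 nm excitation, referenced to Rose Bengal sodium.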

The nature of assay [13]: qHTS assay to test for compound auto fluorescence at 460 nm (blue) in HepG2 cell free culture (AID 720685). The procedure, abridged: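 Compound (23 nL) or DMSO pinned into cell-free MEM with 10% FBS; blue fluorescence read at 405/460 nm excitation/emission, expressed as auto-fluorescence equivalency to triamterene.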
A short description of assay [14]: qHTS assay to test for compound auto fluorescence at 535 nm (green) in HepG2 cell free culture (AID 720686).
The nature of assay [15]: qHTS assay to test for compound auto fluorescence at 460 nm (blue) in HepG2 cells (AID 720687). The procedure, abridged:
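Cells (2,000/well in MEM with 10% FBS) attached overnight at 37 C, then were exposed to compound or DMSO for 1 hr at 37 C, 5% CO2. Fluorescence read at Ex/Em 405/460 nm, expressed as triamterene-equivalent signal.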

For assay [16], the target named is Glucocorticoid receptor (Homo sapiens) (UniProt P04150). Briefly: qHTS assay to identify small molecule antagonists of the glucocorticoid receptor (GR) signaling pathway (AID 720692; active = well fitted inhibition curve with a large enough effect in the signal ratio in the repeat runs, not every such curve was filed as active; the % refers to the signal ratio; also: potency is read from the fitted curve at half-maximal effect). The procedure, abridged:
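Fluorescence from cleaved LiveBLAzer B/G FRET substrate reports GRE-driven beta-lactamase in HeLa cells; compounds are tested against 5 nM dexamethasone (final) over 18 h at 37 C, substrate incubation 2 h at room temperature.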

Assay [17] can be described thus: qHTS assay for small molecule disruptors of the mitochondrial membrane potential (AID 720635). The procedure, abridged: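 HepG2 cells (2,000/well) attached overnight at 37C, then took compound for 1 hr at 37C, 5% CO2. Mito-MPS dye was added for 30 min; fluorescence was read at 490/535 nm (monomers) and 540/590 nm (aggregates).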
A short description of assay [18]: qHTS assay to test for compound auto fluorescence at 460 nm (blue) in HEK293 cell free culture (AID 720681). The procedure, abridged: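 Test compounds were pinned into cell-free culture medium (DMEM with 10% FBS) and fluorescence was read directly at Ex/Em 405/460 nm. Signals were expressed as fluorescence equivalents of triamterene, with DMSO vehicle as control.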

Assay [19] concerns the target Glucocorticoid receptor (Homo sapiens) (UniProt P04150). Briefly: qHTS assay to identify small molecule agonists of the glucocorticoid receptor (GR) signaling pathway (AID 720691; active = well fitted activation curve with a large enough effect in the signal ratio in the repeat runs, not every such curve was filed as active; the % refers to the signal ratio). The procedure, abridged:
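Beta-lactamase reporter activity, read as fluorescence intensity, was measured in GR-bla HeLa cells exposed to compounds for 18 h at 37 C and then loaded with LiveBLAzer B/G FRET substrate for 2 h at room temperature.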

A short description of assay [20]: qHTS assay for small molecules that induce genotoxicity in human embryonic kidney cells expressing luciferase-tagged ATAD5 - cell viability (AID 651634; calls by dose curve; also: nearly all actives have a fitted effect of over 25% in size). The procedure, abridged:
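Live-cell protease activity (CellTiter-Fluor, fluorescence) indicates viability. HEK293T cells with luciferase-tagged ATAD5; 15.5 hr compound treatment at 37C.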

Chain of Glucocorticoid receptor (Homo sapiens) (P04150 whole entry, looked up): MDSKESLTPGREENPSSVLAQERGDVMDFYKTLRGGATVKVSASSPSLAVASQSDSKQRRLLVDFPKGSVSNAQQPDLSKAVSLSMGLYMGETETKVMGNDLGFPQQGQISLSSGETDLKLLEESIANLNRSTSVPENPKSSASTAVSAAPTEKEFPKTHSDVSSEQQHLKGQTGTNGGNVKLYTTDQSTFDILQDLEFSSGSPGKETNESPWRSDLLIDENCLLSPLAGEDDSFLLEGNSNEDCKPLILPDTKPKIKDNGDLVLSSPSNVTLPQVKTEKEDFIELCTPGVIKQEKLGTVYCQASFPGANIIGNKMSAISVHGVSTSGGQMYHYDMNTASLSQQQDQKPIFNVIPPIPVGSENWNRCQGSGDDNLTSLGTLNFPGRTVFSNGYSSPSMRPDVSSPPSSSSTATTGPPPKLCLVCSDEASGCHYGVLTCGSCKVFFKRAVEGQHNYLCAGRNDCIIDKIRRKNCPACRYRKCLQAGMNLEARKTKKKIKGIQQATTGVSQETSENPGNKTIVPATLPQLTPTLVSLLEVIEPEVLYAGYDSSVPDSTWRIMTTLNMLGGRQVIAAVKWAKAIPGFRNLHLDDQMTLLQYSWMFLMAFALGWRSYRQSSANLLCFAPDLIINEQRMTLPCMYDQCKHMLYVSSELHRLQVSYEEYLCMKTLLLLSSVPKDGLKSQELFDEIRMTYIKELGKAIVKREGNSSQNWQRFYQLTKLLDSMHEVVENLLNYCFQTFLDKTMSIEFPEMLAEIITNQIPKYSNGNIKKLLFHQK

Regarding `Cc1c2oc3c(C)ccc(C(=O)N[C@@H]4C(=O)N[C@H](C(C)C)C(=O)N5CCC[C@H]5C(=O)N(C)CC(=O)N(C)[C@@H](C(C)C)C(=O)O[C@@H]4C)c3nc-2c(C(=O)N[C@@H]2C(=O)N[C@H](C(C)C)C(=O)N3CCC[C@H]3C(=O)N(C)CC(=O)N(C)[C@@H](C(C)C)C(=O)O[C@@H]2C)c(N)c1=O` (I: T[dV]P[Sar][NMeV] / II: T[dV]P[Sar][NMeV]; ester I:1-I:C, II:1-II:C; linker I:N-II:N via Actinocin(9to1)), the Potency is 5.3 nM (active) and 2.7 nM (active) in [1]; 134 nM (active) in assay [16]. In addition, the Potency result in assay [2], in [3], in assay [4], in [6], in [7] and in [9] was “inactive” throughout. Also, the Potency entry in assay [10], in [13], in [14] and in assay [15] was “inactive” each time. The call in assay [5], in assay [8], in assay [11] and in assay [12] was inactive.
For the compound `NC(N)=Nc1nc(CSCC/C(N)=N/S(N)(=O)=O)cs1`, the Potency entry in assay [1], in assay [2], in [3], in assay [4], in assay [17] and in assay [6] was “inactive” each time. In addition, the Potency result in assay [7], in assay [9], in [18], in assay [10], in assay [13] and in assay [14] was “inactive” throughout. The Potency result in assay [15], in assay [19] and in assay [16] was “inactive” in each case. Besides, the compound was called inactive in [5], in assay [8] and in assay [12].
Take `Cc1scc2c1N(C(=O)CN1CCN(C)CC1)c1ccccc1NC2=O`: the Potency entry in assay [1], in assay [2], in assay [20], in assay [4], in [6] and in assay [7] was “inactive” throughout. The Potency entry in assay [9], in [18], in [10], in assay [13], in assay [14] and in assay [15] was “inactive” throughout. In addition, the call in assay [8], in [11] and in assay [12] was inactive.
Turning to `CC(C)C(=O)c1c(C(C)C)nn2ccccc12`, the Potency entry in assay [1], in assay [2], in assay [3], in assay [4], in assay [17] and in assay [6] was “inactive” throughout. In addition, the Potency result in assay [7], in assay [9], in assay [18], in assay [10], in assay [13] and in assay [14] was “inactive” throughout. In [15], the Potency result is “inactive”. Moreover, the call in [5], in assay [8], in assay [11] and in assay [12] was inactive.
As for `OCC(CO)N[C@H]1C[C@](O)(CO)[C@@H](O)[C@H](O)[C@H]1O`, the Potency entry in assay [1], in assay [2], in [4], in assay [17], in [6] and in assay [7] was “inactive” each time. The Potency entry in [9], in assay [18], in assay [10], in [13], in [14] and in assay [15] was “inactive” each time. Moreover, the Potency result in [19] and in [16] was “inactive” each time. Also, the outcome in [5], in [8], in assay [11] and in assay [12] was inactive.
Take `[Cl][In]([Cl])[Cl]`: the Potency entry in assay [1] was “inactive and 61.1 µM (active)”. In addition, the Potency result in [2], in assay [3], in [4], in assay [17], in assay [6] and in assay [7] was “inactive” each time. Also, the Potency result in assay [18], in [10], in assay [13], in assay [14], in assay [15] and in assay [19] was “inactive” each time. Also, the outcome in assay [8], in [11] and in assay [12] was inactive.
For `O=c1n(CC2CO2)c(=O)n(CC2CO2)c(=O)n1CC1CO1` (configuration not stated), the Potency is 13.3 µM (active) and 8.58 µM (active) and 8.63 µM (active) in assay [1]; 23.7 µM (active) and 24.2 µM (active) and 54.5 µM (active) in [2]. Further, the Potency result in assay [3], in assay [4], in assay [17], in assay [6], in [7] and in assay [9] was “inactive” each time. For the same compound, the Potency result in [18], in assay [10], in assay [13], in assay [14] and in assay [15] was “inactive” in each case. Further, the compound was classed as inactive in assay [5], in assay [8], in assay [11] and in assay [12].
